Laboratory results taken from PubChem BioAssay AID1851 (National Center for Advancing Translational Sciences (NCATS), 2009).
The whole screen tested about 16,000 compounds, of which about 5,100 (32%) were called active. Roughly 25% stayed inconclusive and do not appear here. Calls follow the shape of the dose curve; as a rule, active = well fitted curve in the direction sought with a large enough effect; inconclusive = small, poorly fitted or top-dose-only effect, or effect the other way; inactive = no such curve, though single readings can be large or run the other way. Some of the results follow.

Target: Cytochrome P450 3A4 (Homo sapiens) (UniProt P08684)
Test: Cytochrome panel assay with activity outcomes
Details: recombinant CYP, pro-luciferin dealkylation, luminescence, p450-cyp3a4; series mostly up to 57.1 µM
% is scaled to controls: 0 for no effect and ±100 for the full control effect.

Chain of Cytochrome P450 3A4 (Homo sapiens) (P08684 whole entry, looked up): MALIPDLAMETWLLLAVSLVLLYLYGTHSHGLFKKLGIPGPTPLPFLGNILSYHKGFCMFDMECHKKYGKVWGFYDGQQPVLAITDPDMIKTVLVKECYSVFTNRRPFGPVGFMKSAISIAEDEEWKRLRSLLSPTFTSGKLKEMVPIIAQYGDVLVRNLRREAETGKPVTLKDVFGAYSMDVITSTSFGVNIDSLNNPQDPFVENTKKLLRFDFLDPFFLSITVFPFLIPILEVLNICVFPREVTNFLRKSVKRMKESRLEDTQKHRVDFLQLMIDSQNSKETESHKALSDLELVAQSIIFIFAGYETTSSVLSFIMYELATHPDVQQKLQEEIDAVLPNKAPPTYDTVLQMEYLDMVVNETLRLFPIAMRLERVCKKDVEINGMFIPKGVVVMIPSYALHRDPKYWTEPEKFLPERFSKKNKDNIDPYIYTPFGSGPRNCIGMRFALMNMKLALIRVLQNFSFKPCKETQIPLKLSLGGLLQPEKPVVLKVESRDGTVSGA

activity, negative = inhibition, inactive:
CS(=O)(=O)c1ccc(/C=N\NC(N)=S)cc1 -4.4% [at 11.4 µM]
O=C(NC1CCCC1)C(c1ccc(F)cc1)N(Cc1ccc(F)cc1)C(=O)c1ccn[nH]1 (stereo not drawn) -28.2% [at 2.29 µM]
CC(=O)OC[C@@H]1O[C@H](C/C=N\O[C@@H](C)c2cn([C@H]3COC[C@H]3O)nn2)C=C[C@@H]1OC(C)=O -11.8% [at 11.4 µM]
CCCOc1ccc(N2C(=O)CC(S/C(N)=N/N=C(\C)c3cccs3)C2=O)cc1 (stereo not drawn) 7.2% [at 2.29 µM]
Cc1c(C)c(C)c(CC2(C)CSC2)c(CC2(C)CSC2)c1C -14.4% [at 11.4 µM]
Nc1nc(C(=O)O)c(N=Nc2ccccc2)c(=O)[nH]1 -12.5% [at 11.4 µM]
CCCn1nc2cc(C(=O)NCc3ccccc3OC)ccc2c1OCC -3.81% [at 2.29 µM]
C[N+](C)(C)c1cc2c(nn1)Nc1ccccc1S2 -5.56% [at 11.4 µM]
Oc1ccc(Cc2nccc3cc(O)c(O)cc23)cc1O -11.6% [at 11.4 µM]
CO[C@H]1COC(=O)C/C=C\[C@H](C)COC(=O)[C@@H](C)NC(=O)C/C=C\[C@@H]1C -29.4% [at 11.4 µM]
CN(C)CCCN1c2ccccc2Sc2ccc3ccccc3c21 -13.6% [at 11.4 µM]
Cc1ccc(/C=C/c2nnc(-c3cccs3)o2)cc1 6.75% [at 2.29 µM]
COc1cc(C)cc(OC)c1/C=C\C(=O)O -4.32% [at 11.4 µM]
CCOC(=O)N/N=C1/C[C@@H](O)[C@@H](O)[C@@H]2[C@@H]3C(=O)N([C@@H](C)c4ccccc4)C(=O)[C@H]3CC[C@@H]12 -20.9% [at 11.4 µM]
O=C(O)c1cc(-c2ccc(-c3ccc(-c4cc(C(=O)O)c5cc(Cl)ccc5n4)cc3)cc2)nc2ccc(Cl)cc12 24.9% [at 11.4 µM]
CCn1c(=O)[nH]c2ccccc2c1=O 5.24% [at 2.29 µM]

AC50, inactive:
CCSc1nc2c(c(=O)[nH]1)C(c1ccccn1)C1=C(CC(C)(C)CC1=O)N2 (stereo not drawn)
COc1cnc(NS(=O)(=O)c2ccc(N)cc2)nc1
COc1cccc(NC(=S)NN2CCN(C)CC2)c1
Cc1ccc(-c2ccc(=O)n(CC(=O)NCCN(C)C)n2)cc1
CCCCN1C(=O)CCC(C(=O)O)C1c1ccccc1 (stereo not drawn)
CN1CCC2(CC1)C1CN(C)CC=C1C(C#N)=C(N)C2(C#N)C#N (stereo not drawn)
CC(=O)c1ccc(S(=O)(=O)NC(=O)NC2CCCCC2)cc1
COc1ccc(/C=C(\C#N)C(=O)NCC2CCCO2)cc1OC (stereo not drawn)
O=C(c1ccncc1)N1CCC2(CC1)CCN(C(c1ccccc1)c1ccccc1)CC2
COC(=O)c1ccccc1NC(=O)C(CCS(C)(=O)=O)NC(C)=O (stereo not drawn)
NS(=O)(=O)c1cc2c(cc1Cl)N[C@@H](CC1CCCC1)NS2(=O)=O
CC(=O)Nc1ccc(S(=O)(=O)N=S(C)C)cc1
Cc1n[nH]c(=O)n1-c1cccc(C(F)(F)F)c1
Cc1cc(OC(=O)c2ccccc2Cl)cc(=O)n1C
NCCC(=O)O
Cc1c(N(C)CS(=O)(=O)O)c(=O)n(-c2ccccc2)n1C
Cn1ncc([N+](=O)[O-])c1C(=O)Nc1ccc2c(c1)OCCO2
COCC(=O)N1CCC2(CC1)CN(c1ccccn1)C2
NCCCCNCCCN
COc1cc(/C=N\NC(=O)C2C(=O)NCC2c2ccccc2)cc(OC)c1O (stereo not drawn)
Cc1cc(C)n(-c2nc(NC(C)(C)C)nc(NC(C)(C)C)n2)n1
CN1CCC(=C2c3ccccc3C=Cc3ccccc32)CC1
O=C(O)c1cc2cc(OCc3ccccc3)ccc2[nH]1
COC(=O)CNC(=O)CN1C(=O)N(c2ccccc2)C(N(O)C(=O)Nc2ccccc2)C1(C)C (stereo not drawn)
O=P(O)(COc1ccccc1)COc1ccccc1
CCc1ccc(OCC(=O)OC2CCS(=O)(=O)C2)cc1 (stereo not drawn)
COc1ccc(-n2c(=O)c(-c3ccccc3)nc3cnc(N4CCNCC4)nc32)cc1
Cc1c(NC(=O)/C=C/C(=O)O)cccc1[N+](=O)[O-]
COc1ccccc1-c1c(C)oc2c(CN3CCN(CCO)CC3)c(O)ccc2c1=O
Nc1c2c(nc3ccccc13)CCC[C@H]2O
CCc1c(C)c2c(C)[nH]nc2oc1=O
O=C1CCCN1CC(O)CS(=O)(=O)c1ccccc1 (stereo not drawn)
Cc1cc(C)c2c(N)c3ccccc3nc2n1
NC(N)=Nc1nc(CCN2C(=O)c3ccccc3C2=O)cs1
COc1ccc(NC(=O)N2CC[C@@]3(CCCNC3)C2)cc1
CC(=O)c1c(O)c(C)c(-c2ccccc2)n(-c2ccccc2)c1=O
CC(=O)NCCNc1cc(-c2ccccc2C)ncn1
CCOc1ccccc1Oc1coc2cc(OC)ccc2c1=O
COc1ccc(NC(=O)N2CCC3(CC2)CCN(C(=O)c2cnccn2)CC3)cc1
Nn1c(SCC(=O)N2CCOCC2)nnc1-c1ccccc1Cl
O=[N+]([O-])c1ccc(Cl)c(/C=N/N2CCN(Cc3ccccc3Cl)CC2)c1

AC50, active:
CCCCOc1ccc(S(=O)(=O)Nc2cccnc2)cc1 2.51 µM
Fc1ccc2c(c1)C(c1ccncc1)=NNC(c1ccc(Cl)cc1)=N2 1.78 µM
COCCn1c(=O)c(-c2cccs2)nc2cnc(OC)nc21 10 µM
CCOc1nc(NCCc2ccc(OC)c(OC)c2)nc(NC(C)(C)CO)n1 11.2 µM
O=S(=O)(c1ccccc1)N1CCC2(CCN(Cc3ccncc3)CC2)CC1 3.98 µM
O=C(c1sc2ccccc2c1Cl)N(Cc1ccccc1)C1CCS(=O)(=O)C1 (stereo not drawn) 11.2 µM
CC(C)Cn1c(=O)n(C)c(=O)c2[nH]cnc21 3.98 µM
COc1cc(-c2nnc(SCC(=O)Nc3ccc4c(c3)OCCO4)o2)cc(OC)c1OC 8.91 µM
CCCC/C=C/C(NC(=O)Oc1cccc(C(F)(F)F)c1)c1ccccc1 (stereo not drawn) 15.8 µM
Cc1cnc(CNc2ccnc(-c3cccnc3)n2)cn1 5.01 µM
CCCC/C=C/C(NC(=O)c1cccs1)c1ccccc1 (stereo not drawn) 12.6 µM
COc1cc(/C=N/NC(N)=O)c(Br)cc1OCC(=O)Nc1ccccc1C 3.55 µM
Cc1ccc(C(=O)N2CCN(C3c4cccc5cccc(c45)C3NS(=O)(=O)c3ccccc3)CC2)cc1 (stereo not drawn) 0.0355 µM
Cn1c(=O)cc(SCC(=O)NCCCN2CCOCC2)c2ccc(Cl)cc21 7.94 µM
CC1CCc2cc(F)ccc2N1C(=O)CSc1nnc2c(n1)[nH]c1ccc(F)cc12 (stereo not drawn) 2 µM
COCCn1c(=O)c(-c2cccc(C#N)c2)nc2cnc(Oc3ccccc3)nc21 25.1 µM
Clc1ccc([C@H](Cn2ccnc2)OCc2csc3c(Cl)cccc23)c(Cl)c1 0.794 µM
COc1ccc(COC2OC[C@]3(C)[C@H]4C5=C(CN3C(=O)OC(C)(C)C)[C@H](C)C(CO)C(CO)C5CC[C@@H]24)cc1 (stereo partly drawn) 7.94 µM
CC(=O)Nc1ccc(NC(=O)CC2Nc3cccc4cccc(c34)NC2=O)cc1 (stereo not drawn) 10 µM
O=C(NCCCn1ccnc1)Nc1ccc(Cl)cc1 0.398 µM
CN(C)Cc1ccccc1-c1nc(NCc2ccccc2)c2ccccc2n1 12.6 µM
Cc1ccc2nc(N3CCN(S(=O)(=O)c4ccc5c(c4)OCCO5)CC3)c(C#N)cc2c1 6.31 µM
CCC(Sc1nc(C)cc(=O)[nH]1)C(=O)Nc1nc2c(s1)CCCC2 (stereo not drawn) 14.1 µM
O=C(Nc1cccnc1)c1ccc(COc2cc(Cl)ccc2Cl)o1 4.47 µM
COc1cc(C(=O)Nc2cc(C(F)(F)F)ccc2Cl)cc(OC)c1OC 15.8 µM
CCCN(/C=N/c1sc2c(c1C#N)CCCCC2)CCC 7.94 µM
c1cncc(CNc2ncnc3ccc(-c4ccoc4)cc23)c1 1.58 µM
Oc1cc2c(cc1O)CN(C(=S)NCCc1ccc(Cl)cc1)CCC2 3.16 µM
Cc1cnc(CNc2nc(-c3ccc(N(C)C)cc3)nc3ccccc23)cn1 5.01 µM
COC(=O)[C@@]1(Cc2ccc(F)cc2)[C@H]2c3cc(C(=O)N4CCCC4)n(Cc4ccc(C)o4)c3C[C@H]2CN1C(=O)c1ccccc1 3.16 µM
Cc1cccc(NC(=O)C23CCC(C)(C2Br)C3(C)C)c1 (stereo not drawn) 12.6 µM
CCCCSc1nc(C)cc(NC(=S)Nc2ccc(OC)cc2)n1 7.08 µM
CS(=O)(=O)Nc1cccc(-c2nc(Nc3ccncc3)c3ccccc3n2)c1 3.98 µM
C[C@@H](C(=O)Nc1ccc2ccccc2c1)[C@@H]1C[C@@]1(C)[C@@H](NC(=O)c1cnccn1)c1ccccc1 1 µM
Cc1noc(C)c1C(=O)N1CCC[C@@]2(CCN(C(=O)Nc3ccccc3)C2)C1 15.8 µM
Cc1ccccc1NC(=O)CSc1nnc(-c2ccccc2)n1-c1ccccc1 3.55 µM
O=C(c1ccccc1)c1c[nH]c(C(=O)NCc2cccnc2)c1 4.47 µM
Cc1ccccc1NC(=O)C(C)c1cccc(C(=O)c2ccccc2)c1 (stereo not drawn) 7.94 µM
CCOc1ccc(-n2c(N)c(C(=O)NCc3cccnc3)sc2=S)cc1 2 µM
N#C/C(=C/c1ccc(N2CCCC2)c([N+](=O)[O-])c1)c1nc2ccccc2[nH]1 2.82 µM
O=C(NC1CCCC1)C(c1ccsc1)N(Cc1ccccc1)C(=O)Cc1cccs1 (stereo not drawn) 2 µM
